Screens from PubChem BioAssay.
The entries come from a sample that favours hits as a whole.
Methyltransferases: Primary Screen for Target Class Profiling of Small Molecule Inhibitors of Methyltransferases | calls only at 40 µM | actives 3.9% (n = 25,000) | AID 1745853, 2022 | purified enzyme, MTase-Glo SAH luminescence; active compounds read low; call rule not given here
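Each enzyme was reacted with SAM and its substrate, with compounds tested once at 40 uM; SAH formed was read by MTase-Glo luminescence.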
* marks the source's active call; other numbers are inactive results; i = inactive; + = active, no number. On the % scale 0 is the no-effect control and ±100 the full control effect.

SMILES	Methyltransferases
[Cl-].[Cl][Pt].[NH2-].[NH2-].c1ccncc1	+
CCCNC(=O)N1Cc2ccccc2-n2cccc2C1c1ccc(Cl)cc1 (stereo not given)	i
CCC1c2cccn2-c2ccccc2CN1C(=O)Nc1ccc(C)c(Cl)c1 (stereo not given)	i
COc1cccc(CNC(=O)N2Cc3ccccc3-n3cccc3C2c2cccc(C)c2)c1 (stereo not given)	i
COCCCNC(=O)N1Cc2ccccc2-n2cccc2C1c1ccc(Cl)cc1 (stereo not given)	i
Cc1ccc(Cl)cc1NC(=O)N1Cc2ccccc2-n2cccc2C1c1ccc(N(C)C)cc1 (stereo not given)	i
CC(C)c1cccc(C(C)C)c1O	i
Cc1cccc(C2c3cccn3-c3ccccc3CN2C(=O)Nc2ccccc2C)c1 (stereo not given)	i
COc1ccc(C2c3cccn3-c3ccccc3CN2C(=O)Nc2ccc(F)c(Cl)c2)cc1 (stereo not given)	i
CC(=O)NCCc1c[nH]c2ccccc12	i
COc1ccc(C2c3cccn3-c3ccccc3CN2C(=O)CCC(=O)NC2CCCCC2)cc1 (stereo not given)	i
CC(N)c1cccc(Cl)c1Cl (stereo not given)	+
CCOc1ccc(NC(=O)N2Cc3ccccc3-n3cccc3C2c2ccc(OC)c(OC)c2)cc1 (stereo not given)	i
CCOC(=O)Cc1ccc(NC(=O)N2Cc3ccccc3-n3cccc3C2C)cc1 (stereo not given)	i
CC(C)C1c2cccn2-c2ccccc2CN1C(=O)Nc1ccccc1C(F)(F)F (stereo not given)	i
CCCN1CC[C@@H]2c3cc(O)ccc3CC[C@@H]21	+
CNc1ccc2oc(C[C@H]3O[C@@]4(CC[C@H]3C)O[C@H]([C@H](C)C(=O)c3ccc[nH]3)[C@H](C)C[C@H]4C)nc2c1C(=O)O	+
COc1ccc(C2c3cccn3-c3ccccc3CN2C(=O)Nc2ccc(C)cc2)cc1OC (stereo not given)	i
CCOc1ccc(C2c3cccn3-c3ccccc3CN2C(=O)Nc2cc(F)ccc2F)cc1 (stereo not given)	i
CCCCN1[C@@H]2CC[C@H]1CC(OC(c1ccc(F)cc1)c1ccc(F)cc1)C2 (stereo not given in full)	+
CCOc1ccccc1NC(=O)N1Cc2ccccc2-n2cccc2C1C (stereo not given)	i
CCCN(CCC)[C@@H]1CCc2ccc3[nH]c(C#N)cc3c2C1	+
CCC1c2cccn2-c2ccccc2CN1C(=O)Nc1cccc2c1CCCC2 (stereo not given)	i
CCC1c2cccn2-c2ccccc2CN1C(=O)NCc1ccccc1 (stereo not given)	i
CCOc1ccc(C2c3cccn3-c3ccccc3CN2C(=O)Nc2ccc(C)c(C)c2)cc1 (stereo not given)	i
SMILES	Methyltransferases
CCOc1ccc(C2c3cccn3-c3ccccc3CN2C(=O)NC2CCCC2)cc1 (stereo not given)	i
CCc1ccc(C2c3cccn3-c3ccccc3CN2C(=O)Nc2ccc(C)cc2)cc1 (stereo not given)	i
CC1CCCC(O)CCC/C=C/c2cc(O)cc(O)c2C(=O)O1 (stereo not given)	i
COc1ccc(C)cc1NC(=O)N1Cc2ccccc2-n2cccc2C1c1ccc(F)cc1 (stereo not given)	i
CCOC(=O)CNC(=O)N1Cc2ccccc2-n2cccc2C1c1cccc(Cl)c1 (stereo not given)	i
CC1c2cccn2-c2ccccc2CN1C(=O)Nc1cccc(Br)c1 (stereo not given)	i
Cc1nccc2c1[nH]c1ccccc12	i
CCCNC(=O)N1Cc2ccccc2-n2cccc2C1c1cccc(C)c1 (stereo not given)	i
CCOC(=O)c1cccc(NC(=O)N2Cc3ccccc3-n3cccc3C2c2ccc(SC)cc2)c1 (stereo not given)	i
Cc1nnc2n1-c1sc(CCc3ccc(CC(C)C)cc3)cc1C(c1ccccc1Cl)=NC2C (stereo not given)	+
NC(Cc1cc(O)c(O)cc1O)C(=O)O (stereo not given)	+
COc1ccccc1NC(=O)N1Cc2ccccc2-n2cccc2C1c1ccccc1Cl (stereo not given)	i
CN(C)c1ccc(C2c3cccn3-c3ccccc3CN2C(=O)Nc2ccc(F)c(Cl)c2)cc1 (stereo not given)	i
CN1CCC[C@@H]1Cc1c[nH]c2ccc(Nc3ncccc3[N+](=O)[O-])cc12	+
COc1ccc(C2c3cccn3-c3ccccc3CN2C(=O)NCc2ccc(F)cc2)cc1OC (stereo not given)	i
CCOc1ccc(C2c3cccn3-c3ccccc3CN2C(=O)Nc2cc(Cl)ccc2OC)cc1 (stereo not given)	i
O=C(Nc1ccc(Br)cc1)N1Cc2ccccc2-n2cccc2C1c1ccccc1 (stereo not given)	i
CC1CCCC(O)CC(=O)Cc2cc(O)cc(O)c2C(=O)O1 (stereo not given)	i
